Inconclusive results are not listed. Calls of active or inactive are those of the source. Unless noted, calls come from the whole dose curve; as a rule, active = well fitted curve in the direction sought with a large enough effect; inconclusive = small, poorly fitted or top-dose-only effect, or another doubt; inactive = no such curve, though single readings can be large; an effect the other way counts as inactive or inconclusive.
Legend:
[1] = molecular target: Lysosomal acid glucosylceramidase (Homo sapiens) (UniProt P04062); assay: Glucocerebrosidase-p2 (AID 348; in the data active = potency below about 10 µM; note: potency is the fitted concentration of half-maximal effect); conditions: purified GBA, blue fluorogenic substrate, 40 min
How it was run: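 Compounds titrated from 0.6 nM upwards against 0.2 nM enzyme in pH 5.9 citric acid/KH2PO4, taurocholate, tween-20; blue fluorogenic substrate 80 uM, 40 min room temperature, stopped and read Ex 365/Em 440 for AC50.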

[2] = AP1 Signaling Pathway (AID 357; active = well fitted curve in either direction with a large enough effect, not every such curve was filed as active; note: % is set by controls: 0 for no effect and ±100 for the full control effect); conditions: ME-180 AP-1-bla reporter, EGF-induced, beta-lactamase ratio, 5 h; at 7.69 µM (top of the series) unless noted
How it was run: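 In this screen, ME-180 cells in Opti-MEM with 0.5% dialyzed FBS received EC50 EGF and compound titrations for 5 h. AP-1 reporter beta-lactamase was detected via CCF4 ratio, giving AC50 for positive and negative modulators.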

[3] = molecular target: Cytochrome P450 1A2 (Homo sapiens) (UniProt P05177); assay: p450-cyp1a2 (AID 410; calls by dose curve; note: potency is the fitted concentration of half-maximal effect); conditions: recombinant CYP1A2, luciferin-ME demethylation, luminescence; series mostly up to 57 µM
How it was run: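 Human CYP1A2 (20nM) demethylated Luciferin-ME at its Km (100uM) in 100mM KPO4. After 10 min compound preincubation, NADPH regeneration ran the reaction 60 min at room temperature. Luciferin was read by luminescence, normalized to 57 uM furafylline.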

[4] = NFAT Signaling Pathway (AID 444; active = well fitted curve in either direction with a large enough effect, not every such curve was filed as active;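 note: carbachol stimulus at about its EC50 of 1 µM final; % is set by controls: 0 for no effect and ±100 for the full control effect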); conditions: Jurkat NFAT-bla M1, carbachol, beta-lactamase ratio, 5 h; at 7.69 µM (top of the series) unless noted
How it was run: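 Jurkat cells with NFAT-driven β-lactamase reporter and co-expressed M1 receptor, stimulated with carbachol (final 1 uM, ~EC50), compound titration, 5 h at 37 °C. CCF4 loaded 1 h at RT; 460/530 nm ratio gave %activity and AC50.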

[5] = Stat Signaling Pathway (AID 446; active = well fitted curve in either direction with a large enough effect, not every such curve was filed as active;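 note: ME-180 cervical cancer cells given 40 pM IL-6 alongside compound; SIE-controlled beta-lactamase reporter measured as 460/530 nm FRET emission ratio; % is set by controls: 0 for no effect and ±100 for the full control effect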); conditions: ME-180 (cervical carcinoma) SIE beta-lactamase reporter, IL-6 stimulated, 5 h; at 7.69 µM (top of the series) unless noted
How it was run: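 IL-6/STAT signaling read in ME-180 cells via an SIE beta-lactamase reporter. Stimulus was 40 pM IL-6 (its AC50) for 5 hrs, so both activation and inhibition register.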

[6] = molecular target: Glucocorticoid receptor (Homo sapiens) (UniProt P04150); assay: GR-GFP Redistribution (AID 450;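 active = compounds whose dose series gives a full or clear partial fitted curve of increased nuclear translocation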; note: potency is the fitted concentration of half-maximal effect); conditions: U2OS GR-GFP nuclear translocation, laser cytometry, 2 h
[7] = molecular target: Glucocorticoid receptor (Homo sapiens) (UniProt P04150); assay: GR-EFC Redistribution (AID 451; calls by dose curve; note: potency is the fitted concentration of half-maximal effect); conditions: CHO-K1 GR-EFC translocation, beta-gal luminescence, 2 h
How it was run: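 CHO-K1 cells expressing nuclear EA and GR-ED fragments of b-gal; compounds titrated up to 46 uM final, 2 h at 37 C. GR nuclear translocation read as complemented b-gal luminescence after 1 h RT detection.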

[8] = molecular target: Mitogen-activated protein kinase 10 (Mus musculus) (UniProt Q61831); assay: JNK3 AlphaScreen Assay (AID 530; active = well fitted curve in either direction with a large enough effect, not every such curve was filed as active;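 note: kinase came from lysate of stimulated human HepG2 cells; signal reports phosphorylation of biotinylated GST-cJun 1-79 at Ser73 with 10 µM ATP; % is set by controls: 0 for no effect and ±100 for the full control effect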); conditions: JNK3 lysate, c-Jun phosphorylation; series mostly up to 57.1 µM
How it was run: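 qHTS format: compounds tested as titrations against IL-1beta/TNF-alpha-activated HepG2 lysate JNK3 with biotin-GST-cJun substrate and 10 uM ATP at room temperature. Loss of anti-phospho-cJun AlphaScreen signal indicates inhibition.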

[9] = molecular target: Cytochrome P450 3A4 (Homo sapiens) (UniProt P08684); assay: qHTS Assay for Activators of Cytochrome P450 3A4 (AID 885); conditions: recombinant CYP3A4, Luciferin-PPXE luminescence, 60 min; series mostly up to 57.1 µM; note: nearly all actives have a fitted effect of over 65% in size
How it was run: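 Quantitative HTS format: compounds preincubated with 20nM human CYP3A4 and Luciferin-PPXE substrate at KM, reaction started by NADPH regeneration, stopped after 60 min, luciferase luminescence read 20 min later.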

[10] = Confirmation and Secondary Assay for Modulators of Hemoglobin Beta Chain Splicing at IVS2 654 locus (AID 910); conditions: HeLa EGFP-654 splicing reporter, GFP fluorescence, 48 h; series mostly up to 38.3 µM;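 note: HeLa cells stably carrying EGFP split by mutant beta-globin IVS2-654 intron; % of control where 0% means no effect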
How it was run: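 HeLa cells stably expressing EGFP interrupted by β-globin IVS2-654 intron, seeded overnight in Opti-MEM/2% FCS, then treated 2 days at 37 °C. Restored splicing read as total peak GFP intensity per well by laser scanning cytometry (488 nm excitation, 500–520 nm emission); 500 nM antisense PNA as control.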

[11] = Confirmation and Secondary Assay for Modulators of Hemoglobin Beta Chain Splicing at IVS2 705 locus (AID 930); conditions: HeLa EGFP-705 splicing reporter, GFP fluorescence, 48 h; series mostly up to 38.3 µM;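 note: HeLa cells stably expressing the EGFP-705 splicing reporter; GFP fluorescence per well restored by corrected splicing of the IVS2-705 intron in EGFP; % of control where 0% means no effect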
How it was run: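 Per-well GFP, captured at 1 x 8 µm resolution with 488 nm excitation, served as the read-out for HeLa EGFP-705 cells incubated 2 days with test compound versus DMSO.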

[12] = qHTS Assay for Lipid Storage Modulators (AID 1519; calls by dose curve); conditions: Drosophila S3 cells, BODIPY lipid droplet/cell ratio, laser cytometry, cells loaded with oleic acid; for activity change, negative = inhibition: at 57.5 µM (top of the series)
How it was run: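 Cells seeded at 5,000 per well were treated with compounds over a concentration series and loaded with oleic acid (400 uM, as added). Lipid droplet fluorescence (488 nm excitation, 500-530 nm channel) was read by laser-scanning cytometry and normalized to 20 uM Triacsin C.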

[13] = molecular target: Ubiquitin carboxyl-terminal hydrolase 1 (Homo sapiens) (UniProt O94782); assay: Inhibitors of USP1/UAF1: Pilot qHTS (AID 504865); conditions: purified USP1/UAF1, Ub-rhodamine cleavage fluorescence; series mostly up to 54.9 µM;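 note: rhodamine fluorescence freed from ubiquitin-rhodamine substrate followed over time; top concentration of the series differs between compounds; % is set by controls: 0 for no effect and ±100 for the full control effect; nearly all actives have a fitted effect of over 35% in size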
How it was run: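 Enzyme-free wells gave the negative control, while test wells held 1nM USP1/UAF1 preincubated with compound for 15 min at room temperature. Ub-Rho at 150nM final started the reaction, and fluorescence at 480/540 nm was recorded kinetically.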

[14] = Primary qHTS for small molecule stabilizers of the endoplasmic reticulum resident proteome: Secreted ER Calcium Modulated Protein (SERCaMP) assay (AID 1508630); conditions: SH-SY5Y GLuc-SERCaMP (Gaussia luciferase released on ER calcium loss) secretion, thapsigargin, luminescence; series mostly up to 38.4 µM; note: % is set by controls: 0 for no effect and ±100 for the full control effect
How it was run: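 GLuc-SERCaMP-expressing SH-SY5Y cells, pretreated 16 h with compound, are challenged with thapsigargin to empty ER calcium stores; after 4 h, coelenterazine is added directly to the medium and luminescence is imaged.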

[15] = molecular target: 3',5'-cyclic-AMP phosphodiesterase 4B (Homo sapiens) (UniProt Q07343); assay: qHTS Assay for Inhibitors of PDE-IV (AID 607; active = well fitted activation curve with a large enough effect in the main read-out, with a control signal flat, not every such curve was filed as active; note: % of control where 0% means no effect); conditions: HEK293 ACTOne CNG channel cells, membrane potential fluorescence; series mostly up to 22.9 µM
How it was run: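 Live HEK293 cells with a modified cyclic nucleotide-gated (CNG) channel report intracellular cAMP via membrane-potential dye fluorescence (ex 535/em 590 nm). Endogenous PDE-IV was targeted. Compounds were tested at up to 22.9 uM final; RO 20-1724 100 uM served as control.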

[16] = molecular target: Cytochrome P450 2C19 (Homo sapiens) (UniProt P33261); assay: qHTS Assay for Inhibitors and Substrates of Cytochrome P450 2C19 (AID 899); conditions: recombinant CYP2C19, luciferin-H EGE luminescence; series mostly up to 57.1 µM; note: potency is the fitted concentration of half-maximal effect; nearly all actives have a fitted effect of over 60% in size
How it was run: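 Luminescent read-out of luciferin formed from Luciferin-H EGE (10uM, equal to KM). Enzyme 5nM in 50mM KPO4; compound added, 10 min at 37C, then NADPH regenerating system for 60 min at 37C. Full inhibition defined by 57uM ketoconazole.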

[17] = measured here: cell count channel max response
[18] = measured here: lipid channel max response

Chain of 3',5'-cyclic-AMP phosphodiesterase 4B (Homo sapiens) (Q07343 whole entry, looked up): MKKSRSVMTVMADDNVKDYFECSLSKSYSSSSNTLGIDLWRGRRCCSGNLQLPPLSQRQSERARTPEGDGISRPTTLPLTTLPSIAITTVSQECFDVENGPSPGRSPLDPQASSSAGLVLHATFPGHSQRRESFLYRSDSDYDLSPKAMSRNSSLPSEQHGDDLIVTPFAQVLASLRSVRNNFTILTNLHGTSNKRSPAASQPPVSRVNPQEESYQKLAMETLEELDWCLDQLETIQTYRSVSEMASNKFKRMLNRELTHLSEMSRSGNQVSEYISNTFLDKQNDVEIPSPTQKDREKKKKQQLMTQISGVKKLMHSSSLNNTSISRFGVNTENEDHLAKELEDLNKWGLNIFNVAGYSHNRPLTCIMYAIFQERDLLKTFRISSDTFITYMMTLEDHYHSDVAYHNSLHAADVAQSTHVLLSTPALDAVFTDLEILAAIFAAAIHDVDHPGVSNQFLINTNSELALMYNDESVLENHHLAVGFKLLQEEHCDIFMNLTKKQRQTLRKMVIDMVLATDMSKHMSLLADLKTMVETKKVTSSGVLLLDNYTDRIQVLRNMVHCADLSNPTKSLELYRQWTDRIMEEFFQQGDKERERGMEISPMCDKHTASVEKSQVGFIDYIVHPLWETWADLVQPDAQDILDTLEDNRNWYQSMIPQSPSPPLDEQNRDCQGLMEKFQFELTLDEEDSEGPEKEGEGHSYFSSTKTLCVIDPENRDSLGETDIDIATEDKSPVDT
Chain of Lysosomal acid glucosylceramidase (Homo sapiens) (P04062 whole entry, looked up): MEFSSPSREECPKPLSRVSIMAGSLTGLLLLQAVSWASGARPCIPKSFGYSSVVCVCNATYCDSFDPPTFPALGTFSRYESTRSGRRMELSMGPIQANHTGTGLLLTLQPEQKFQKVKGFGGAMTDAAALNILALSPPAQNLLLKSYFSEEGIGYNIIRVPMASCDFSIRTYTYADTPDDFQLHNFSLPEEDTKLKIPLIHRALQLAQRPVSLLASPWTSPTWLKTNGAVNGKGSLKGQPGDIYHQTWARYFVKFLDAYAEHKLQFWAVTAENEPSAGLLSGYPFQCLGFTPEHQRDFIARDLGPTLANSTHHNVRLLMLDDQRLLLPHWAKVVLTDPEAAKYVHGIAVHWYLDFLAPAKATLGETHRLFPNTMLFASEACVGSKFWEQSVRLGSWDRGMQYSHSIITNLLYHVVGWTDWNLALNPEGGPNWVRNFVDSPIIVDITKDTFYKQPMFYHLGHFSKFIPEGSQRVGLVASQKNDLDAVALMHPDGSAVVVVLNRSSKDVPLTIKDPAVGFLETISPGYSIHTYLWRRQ
Chain of Ubiquitin carboxyl-terminal hydrolase 1 (Homo sapiens) (O94782 whole entry, looked up): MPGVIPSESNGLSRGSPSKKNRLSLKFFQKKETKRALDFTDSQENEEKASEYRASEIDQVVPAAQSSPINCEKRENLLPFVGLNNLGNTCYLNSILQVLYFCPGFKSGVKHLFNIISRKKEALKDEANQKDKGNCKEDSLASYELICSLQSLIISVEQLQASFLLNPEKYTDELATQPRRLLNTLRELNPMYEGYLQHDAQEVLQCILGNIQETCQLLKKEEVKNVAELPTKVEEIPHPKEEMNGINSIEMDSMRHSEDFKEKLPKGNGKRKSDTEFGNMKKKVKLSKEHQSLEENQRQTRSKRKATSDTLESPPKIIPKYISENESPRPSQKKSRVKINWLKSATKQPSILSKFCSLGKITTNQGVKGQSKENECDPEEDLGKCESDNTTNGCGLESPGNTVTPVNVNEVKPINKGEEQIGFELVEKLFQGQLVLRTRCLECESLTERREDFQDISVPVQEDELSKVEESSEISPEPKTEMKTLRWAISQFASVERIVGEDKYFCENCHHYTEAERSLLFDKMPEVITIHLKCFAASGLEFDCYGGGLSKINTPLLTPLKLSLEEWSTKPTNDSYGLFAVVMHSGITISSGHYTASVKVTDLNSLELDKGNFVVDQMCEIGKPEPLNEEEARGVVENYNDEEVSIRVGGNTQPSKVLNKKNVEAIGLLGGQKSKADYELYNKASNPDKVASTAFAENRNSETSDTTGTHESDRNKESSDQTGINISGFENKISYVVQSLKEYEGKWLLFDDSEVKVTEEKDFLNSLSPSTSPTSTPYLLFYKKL
Chain of Glucocorticoid receptor (Homo sapiens) (P04150 whole entry, looked up, the tested form may be a part): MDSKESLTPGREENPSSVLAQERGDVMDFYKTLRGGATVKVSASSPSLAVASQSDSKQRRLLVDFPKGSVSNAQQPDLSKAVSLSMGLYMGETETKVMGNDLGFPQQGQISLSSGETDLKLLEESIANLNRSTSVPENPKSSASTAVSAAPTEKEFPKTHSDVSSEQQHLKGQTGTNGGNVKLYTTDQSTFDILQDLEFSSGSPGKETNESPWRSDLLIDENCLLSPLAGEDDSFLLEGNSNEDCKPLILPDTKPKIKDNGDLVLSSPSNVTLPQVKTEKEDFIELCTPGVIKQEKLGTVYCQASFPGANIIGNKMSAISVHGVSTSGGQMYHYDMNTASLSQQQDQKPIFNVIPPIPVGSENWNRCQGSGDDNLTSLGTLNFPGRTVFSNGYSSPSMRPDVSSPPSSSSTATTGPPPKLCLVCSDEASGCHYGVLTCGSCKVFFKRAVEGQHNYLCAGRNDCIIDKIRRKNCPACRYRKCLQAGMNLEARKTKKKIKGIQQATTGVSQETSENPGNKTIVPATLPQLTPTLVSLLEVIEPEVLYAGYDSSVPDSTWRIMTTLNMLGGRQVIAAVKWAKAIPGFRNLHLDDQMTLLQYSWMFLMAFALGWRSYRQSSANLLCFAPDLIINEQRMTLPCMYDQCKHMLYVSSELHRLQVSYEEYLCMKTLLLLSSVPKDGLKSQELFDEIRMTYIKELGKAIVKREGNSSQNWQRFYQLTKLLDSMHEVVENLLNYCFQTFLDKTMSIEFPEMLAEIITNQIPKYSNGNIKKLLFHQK
Chain of Cytochrome P450 1A2 (Homo sapiens) (P05177 whole entry, looked up): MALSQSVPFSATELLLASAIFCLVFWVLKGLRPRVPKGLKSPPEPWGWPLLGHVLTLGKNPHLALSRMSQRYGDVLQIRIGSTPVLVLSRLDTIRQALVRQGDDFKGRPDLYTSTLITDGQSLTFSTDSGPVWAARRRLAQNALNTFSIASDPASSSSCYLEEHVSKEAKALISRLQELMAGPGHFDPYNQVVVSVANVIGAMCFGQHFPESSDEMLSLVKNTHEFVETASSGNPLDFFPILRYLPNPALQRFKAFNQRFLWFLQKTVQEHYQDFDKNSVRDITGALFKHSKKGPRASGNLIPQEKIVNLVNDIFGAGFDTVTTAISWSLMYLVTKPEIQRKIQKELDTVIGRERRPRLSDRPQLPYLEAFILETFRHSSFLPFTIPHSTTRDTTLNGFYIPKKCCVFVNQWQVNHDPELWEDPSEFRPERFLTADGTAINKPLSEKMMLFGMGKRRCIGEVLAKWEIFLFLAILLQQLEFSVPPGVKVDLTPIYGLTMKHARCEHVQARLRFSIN
Chain of Cytochrome P450 3A4 (Homo sapiens) (P08684 whole entry, looked up): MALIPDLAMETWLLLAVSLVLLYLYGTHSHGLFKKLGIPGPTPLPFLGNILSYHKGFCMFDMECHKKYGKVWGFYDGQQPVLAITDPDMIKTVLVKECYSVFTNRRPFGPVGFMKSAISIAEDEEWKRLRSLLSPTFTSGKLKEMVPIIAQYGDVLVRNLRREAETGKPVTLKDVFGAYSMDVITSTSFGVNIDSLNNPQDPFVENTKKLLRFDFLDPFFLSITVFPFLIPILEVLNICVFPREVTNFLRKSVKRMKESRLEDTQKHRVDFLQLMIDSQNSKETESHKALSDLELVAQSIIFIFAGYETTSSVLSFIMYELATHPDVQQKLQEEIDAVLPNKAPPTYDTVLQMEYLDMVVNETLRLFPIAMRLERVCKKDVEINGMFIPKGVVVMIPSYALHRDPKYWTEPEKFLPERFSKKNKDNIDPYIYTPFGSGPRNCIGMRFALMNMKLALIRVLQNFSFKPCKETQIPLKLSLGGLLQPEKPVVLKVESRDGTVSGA
Chain of Cytochrome P450 2C19 (Homo sapiens) (P33261 whole entry, looked up): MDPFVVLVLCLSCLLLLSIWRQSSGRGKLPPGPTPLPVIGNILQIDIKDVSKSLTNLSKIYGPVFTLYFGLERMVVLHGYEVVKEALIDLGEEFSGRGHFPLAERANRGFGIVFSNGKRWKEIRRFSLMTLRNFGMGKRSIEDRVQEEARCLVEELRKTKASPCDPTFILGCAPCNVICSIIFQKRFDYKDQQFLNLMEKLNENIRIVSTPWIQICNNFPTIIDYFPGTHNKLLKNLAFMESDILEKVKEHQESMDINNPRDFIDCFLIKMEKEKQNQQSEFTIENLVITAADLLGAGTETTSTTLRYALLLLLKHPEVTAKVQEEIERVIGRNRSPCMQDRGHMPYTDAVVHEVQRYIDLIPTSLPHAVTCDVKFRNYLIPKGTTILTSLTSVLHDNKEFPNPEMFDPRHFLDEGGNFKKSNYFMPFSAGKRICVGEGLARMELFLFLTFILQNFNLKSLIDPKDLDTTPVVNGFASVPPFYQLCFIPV

CN(C)Cc1ccccc1-c1nc(NCc2ccccc2)c2ccccc2n1
6.16%: max response [12, 18]
1.11%: max response [12, 17]
active: Potency [3] 1.26 µM
inactive: Potency [1] > 11.4 µM | activity change, negative = inhibition [2] 15.5% | activity change, negative = inhibition [4] -17.2% | activity, negative = inhibition [5] 4.49% | Potency [6] > 46 µM | Potency [7] > 46 µM | outcome [8] | Potency [9] | outcome [10] | outcome [11] | activity change, negative = inhibition [12] 5.53% | Potency [13] | Potency [14]

COCCn1c(=O)c(C)nc2cnc(N3CCNCC3)nc21
6.84%: max response [12, 18]
active: Potency [3] 10 µM
4.65%: max response [12, 17]
inactive: Potency [1] > 11.4 µM | activity change, negative = inhibition [2] -21.3% | activity change, negative = inhibition [4] -18.9% | activity, negative = inhibition [5] -2.95% | Potency [6] > 9.22 µM | Potency [7] > 46 µM | outcome [8] | Potency [15] | activity change, negative = inhibition [12] 1.17% | Potency [14]

CN(Cc1ccco1)c1cc(-c2ccccc2Cl)ncn1
-2.55%: max response [12, 17]
inactive: Potency [1] > 11.4 µM | activity change, negative = inhibition [2] -3.34% | activity change, negative = inhibition [4] -22.4% | activity, negative = inhibition [5] 5.83% | Potency [6] > 46 µM | Potency [7] > 46 µM | outcome [8] | Potency [15] | outcome [10] | outcome [11] | activity change, negative = inhibition [12] 6.03% | Potency [13] | Potency [14]
active: Potency [3] 2.51 µM | Potency [16] 7.94 µM
5.54%: max response [12, 18]

CN(C)Cc1ccccc1-c1nccc(N(C)C)n1
inactive: Potency [1] > 11.4 µM | activity change, negative = inhibition [2] 23.3% | activity change, negative = inhibition [4] -0.313% | activity, negative = inhibition [5] 10.1% | Potency [6] > 46 µM | Potency [7] > 46 µM | outcome [8] | Potency [15] | Potency [9] | outcome [10] | outcome [11] | activity change, negative = inhibition [12] 2.35% | Potency [13] | Potency [14]
4.56%: max response [12, 17]
active: Potency [3] 12.6 µM
7.89%: max response [12, 18]

N#Cc1ccccc1-c1ccc2ncnc(N3CCNCC3)c2c1
inactive: Potency [1] > 11.4 µM | activity change, negative = inhibition [2] 6.5% | activity change, negative = inhibition [4] 17.9% | activity, negative = inhibition [5] 2.26% | Potency [6] > 46 µM | Potency [7] > 46 µM | outcome [8] | Potency [15] | Potency [9] | outcome [10] | outcome [11] | activity change, negative = inhibition [12] 7.44% | Potency [13] | Potency [14]
18.9%: max response [12, 17]
26.9%: max response [12, 18]
active: Potency [3] 3.98 µM

CN(Cc1ccco1)c1ncnc2ccc(-c3ccccc3C(F)(F)F)cc12
20.9%: max response [12, 17]
18.1%: max response [12, 18]
active: Potency [3] 5.01 µM | Potency [16] 3.16 µM
inactive: Potency [1] > 11.4 µM | activity change, negative = inhibition [2] 4.42% | activity change, negative = inhibition [4] -18.5% | activity, negative = inhibition [5] -19.3% | Potency [6] > 46 µM | Potency [7] > 46 µM | outcome [8] | Potency [9] | activity change, negative = inhibition [12] -0.853% | Potency [13] | Potency [14]
